In PubChem BioAssay AID1159580 (chemical genetic matrix, 2015):
Among all 5,500 compounds or so, about 2,000 (36%) were called active. Roughly 18% stayed inconclusive and do not appear here. No stated cut-off is given here; in the data, active means normalized growth mostly below about 0.91 (no sharp cut-off); inconclusive means no clear call, values can overlap the other calls; inactive means mostly above about 0.92. Some of the results follow.

Assay: chemical genetic growth profiling, strain panel (AID 1159580);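 further: tested at 20 µM; growth read once vehicle control cultures reached saturation at 30 °C; 1 = growth at the plate median or of vehicle wells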
Details: growth OD

Measured: normalized growth

CC(Oc1ccccc1)C(=O)N[C@@H]1C(=O)N2[C@@H]1SC(C)(C)[C@@H]2C(=O)O (some centres not stated)
inactive: S. cerevisiae deletion strains, locus YJR075W, strain HOC1, stronger effect = lower value 1.01 | S. cerevisiae deletion strains, locus YKL009W, strain mrt4, stronger effect = lower value 0.995 | S. cerevisiae deletion strains, locus YKL068W, stronger effect = lower value 1.01 | S. cerevisiae deletion strains, locus YKL085W, strain MDH1 (second series), stronger effect = lower value 1 | S. cerevisiae deletion strains, locus YKL085W, strain MDH1, stronger effect = lower value 1 | S. cerevisiae deletion strains, locus YKL160W, strain elf1, stronger effect = lower value 0.985 | S. cerevisiae deletion strains, locus YKL190W, strain CNB1, stronger effect = lower value 1.01 | S. cerevisiae deletion strains, locus YKR001C, strain vps1, stronger effect = lower value 1.02 | S. cerevisiae deletion strains, locus YKR026C, strain gcn3, stronger effect = lower value 0.993 | S. cerevisiae deletion strains, locus YKR091W, strain srl3, stronger effect = lower value 0.993 | S. cerevisiae deletion strains, locus YLL001W, strain dnm1, stronger effect = lower value 0.983 | S. cerevisiae deletion strains, locus YLL026W, stronger effect = lower value 0.998 | S. cerevisiae deletion strains, locus YLL041C, strain sdh2, stronger effect = lower value 0.992 | S. cerevisiae deletion strains, locus YLR027C, strain aat2, stronger effect = lower value 1 | S. cerevisiae deletion strains, locus YLR039C, strain RIC1, stronger effect = lower value 1.02 | S. cerevisiae deletion strains, locus YLR058C, strain SHM2, stronger effect = lower value 1.01 | S. cerevisiae deletion strains, locus YLR102C, strain apc9, stronger effect = lower value 1.02 | S. cerevisiae deletion strains, locus YLR113W, strain HOG1, stronger effect = lower value 1.01 | S. cerevisiae deletion strains, locus YLR221C, strain rsa3, stronger effect = lower value 0.981 | S. cerevisiae deletion strains, locus YLR258W, strain gsy2, stronger effect = lower value 0.986 | S. cerevisiae deletion strains, locus YLR262C, strain YPT6 (second series), stronger effect = lower value 1.01 | S. cerevisiae deletion strains, locus YLR262C, strain YPT6, stronger effect = lower value 1.04 | S. cerevisiae deletion strains, locus YLR268W, strain sec22, stronger effect = lower value 1.03 | S. cerevisiae deletion strains, locus YLR320W, strain mms22, stronger effect = lower value 0.984 | S. cerevisiae deletion strains, locus YLR330W, strain CHS5, stronger effect = lower value 1.01 | S. cerevisiae deletion strains, locus YLR342W, strain FKS1 (second series), stronger effect = lower value 1 | S. cerevisiae deletion strains, locus YLR342W, strain FKS1, stronger effect = lower value 1 | S. cerevisiae deletion strains, locus YLR357W, strain rsc2, stronger effect = lower value 0.978 | S. cerevisiae deletion strains, locus YLR370C, strain arc18, stronger effect = lower value 0.992 | S. cerevisiae deletion strains, locus YLR371W, strain rom2, stronger effect = lower value 1.02 | S. cerevisiae deletion strains, locus YLR384C, strain iki3, stronger effect = lower value 0.992 | S. cerevisiae deletion strains, locus YLR418C, strain cdc73, stronger effect = lower value 1.04 | S. cerevisiae deletion strains, locus YML016C, strain PPZ1, stronger effect = lower value 1.02 | S. cerevisiae deletion strains, locus YML032C, strain rad52, stronger effect = lower value 1.02 | S. cerevisiae deletion strains, locus YML120C, strain ndi1, stronger effect = lower value 0.985 | S. cerevisiae deletion strains, locus YML124C, strain tub3, stronger effect = lower value 1.02 | S. cerevisiae deletion strains, locus YMR058W, strain fet3, stronger effect = lower value 1 | S. cerevisiae deletion strains, locus YMR078C, strain ctf18, stronger effect = lower value 1.03 | S. cerevisiae deletion strains, locus YMR125W, strain sto1, stronger effect = lower value 0.992 | S. cerevisiae deletion strains, locus YMR129W, stronger effect = lower value 0.99 | S. cerevisiae deletion strains, locus YMR205C, strain PFK2, stronger effect = lower value 0.995 | S. cerevisiae deletion strains, locus YMR223W, strain ubp8, stronger effect = lower value 1.01 | S. cerevisiae deletion strains, locus YMR231W, strain pep5, stronger effect = lower value 1 | S. cerevisiae deletion strains, locus YMR263W, strain SAP30, stronger effect = lower value 1.01 | S. cerevisiae deletion strains, locus YMR307W, strain GAS1, stronger effect = lower value 1.02 | S. cerevisiae deletion strains, locus YNL067W, strain RPL9B, stronger effect = lower value 1.01 | S. cerevisiae deletion strains, locus YNL071W, strain lat1, stronger effect = lower value 0.996 | S. cerevisiae deletion strains, locus YNL128W, strain TEP1, stronger effect = lower value 1.02 | S. cerevisiae deletion strains, locus YNL153C, strain GIM3, stronger effect = lower value 1.01 | S. cerevisiae deletion strains, locus YNL183C, strain NPR1, stronger effect = lower value 0.972 | S. cerevisiae deletion strains, locus YNL209W, strain ssb2, stronger effect = lower value 0.996 | S. cerevisiae deletion strains, locus YNL233W, strain BNI4, stronger effect = lower value 1.02 | S. cerevisiae deletion strains, locus YNL248C, strain rpa49, stronger effect = lower value 0.991 | S. cerevisiae deletion strains, locus YNL250W, strain rad50, stronger effect = lower value 1.03 | S. cerevisiae deletion strains, locus YNL271C, strain bni1, stronger effect = lower value 1.02 | S. cerevisiae deletion strains, locus YNL298W, strain CLA4, stronger effect = lower value 1.03 | S. cerevisiae deletion strains, locus YNL307C, strain MCK1, stronger effect = lower value 1.03 | S. cerevisiae deletion strains, locus YNL322C, strain KRE1 (second series), stronger effect = lower value 1.01 | S. cerevisiae deletion strains, locus YNL322C, strain KRE1, stronger effect = lower value 1.01 | S. cerevisiae deletion strains, locus YNR049C, strain mso1, stronger effect = lower value 0.992 | S. cerevisiae deletion strains, locus YNR052C, strain pop2, stronger effect = lower value 1.02 | S. cerevisiae deletion strains, locus YOL006C, strain TOP1, stronger effect = lower value 1.05 | S. cerevisiae deletion strains, locus YOL012C, strain htz1 1.34 | S. cerevisiae deletion strains, locus YOL147C, strain pex11, stronger effect = lower value 1.02 | S. cerevisiae deletion strains, locus YOR001W, strain rrp6, stronger effect = lower value 1 | S. cerevisiae deletion strains, locus YOR061W, strain CKA2, stronger effect = lower value 1.02 | S. cerevisiae deletion strains, locus YOR069W, strain VPS5, stronger effect = lower value 1.01 | S. cerevisiae deletion strains, locus YOR070C, strain gyp1, stronger effect = lower value 0.992 | S. cerevisiae deletion strains, locus YOR080W, strain dia2, stronger effect = lower value 0.988 | S. cerevisiae deletion strains, locus YOR083W, strain WHI5, stronger effect = lower value 0.984 | S. cerevisiae deletion strains, locus YOR106W, strain vam3, stronger effect = lower value 0.979 | S. cerevisiae deletion strains, locus YOR136W, strain idh2, stronger effect = lower value 1.02 | S. cerevisiae deletion strains, locus YOR144C, strain elg1, stronger effect = lower value 1.03 | S. cerevisiae deletion strains, locus YOR184W, strain ser1, stronger effect = lower value 1.02 | S. cerevisiae deletion strains, locus YOR231W, strain MKK1, stronger effect = lower value 1.02 | S. cerevisiae deletion strains, locus YOR265W, strain rbl2, stronger effect = lower value 0.991 | S. cerevisiae deletion strains, locus YOR270C, strain vph1, stronger effect = lower value 1.04 | S. cerevisiae deletion strains, locus YOR290C, strain snf2, stronger effect = lower value 1.03 | S. cerevisiae deletion strains, locus YOR316C, strain cot1, stronger effect = lower value 1.02 | S. cerevisiae deletion strains, locus YPL051W, strain arl3, stronger effect = lower value 1.01 | S. cerevisiae deletion strains, locus YPL055C, strain LGE1, stronger effect = lower value 1.02 | S. cerevisiae deletion strains, locus YPL078C, strain atp4, stronger effect = lower value 0.994 | S. cerevisiae deletion strains, locus YPL106C, strain sse1, stronger effect = lower value 0.968 | S. cerevisiae deletion strains, locus YPL240C, strain hsp82, stronger effect = lower value 0.994 | S. cerevisiae deletion strains, locus YPL241C, strain CIN2, stronger effect = lower value 1.01 | S. cerevisiae deletion strains, locus YPL256C, strain CLN2, stronger effect = lower value 1.03 | S. cerevisiae deletion strains, locus YPR119W, strain clb2, stronger effect = lower value 1.02 | S. cerevisiae deletion strains, locus YPR141C, strain kar3, stronger effect = lower value 1.02 | S. cerevisiae deletion strains, locus YPR163C, strain tif3, stronger effect = lower value 1.04 | S. cerevisiae deletion strains, locus YPR167C, strain met16, stronger effect = lower value 1.02 | S. cerevisiae deletion strains, strain wtn01, stronger effect = lower value 1.02 | S. cerevisiae strains, strain wild type, stronger effect = lower value 1.02
